About 83,000 compounds went through this panel and 20% of them were active in at least one assay; those are over-represented in the sample as a whole.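 Assay: single dose, 48 h. Readout: percent growth (0 = no net growth; negative = cell death). Active: <10.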 The source made the active and inactive calls.
These molecules were tested on HOP-62 NSCLC (assay: NCI-60 one-dose screen, 48 h (100 = growth as untreated, 0 = no growth, -100 = all killed)). Conditions: 10 µM unless noted.

Row | SMILES | growth
1 | O=[N+]([O-])c1cccc2cc(S(=O)(=O)O)ccc12 | 98.8% (inactive)
2 | COc1ccc(SC2c3ccc(O)cc3Oc3nc(N)c(C#N)c(N)c32)cc1 (centres undefined) | 64.4% (inactive)
3 | Nc1nccc2c1ccn2-c1cccc(NC(=O)c2ccc(N3CCOCC3)c(C(F)(F)F)c2)c1 | 24.1% (inactive)
4 | COc1ccc(OC)c(NCC(=O)n2nc(/C=C\c3ccc(O)c(OC)c3)cc2/C=C\c2ccc(O)c(OC)c2)c1 | 11.8% (inactive)
5 | O=C(Nc1ccc(-n2cc(-c3ccncc3)c(-c3ccc(O)c(Cl)c3)n2)cc1)c1cc(C(F)(F)F)cc(C(F)(F)F)c1 | 81.2% (inactive)
6 | CC(C)(C)OC(=O)N1CCN(CCn2cc(C(F)(F)F)c3c(Cl)ncnc32)CC1 | 88.6% (inactive)
7 | COc1cc([C@@H]2c3cc4c(cc3C(OC3O[C@@H]5COC(C)O[C@H]5[C@H](O)[C@H]3O)C3COC(=O)[C@@H]32)OCO4)cc(OC)c1O (some centres undefined) | -9.99% (active)
8 | CNCCCOc1c(Br)cc(CCNC(=O)/C(Cc2cc(Br)c(OC)c(Br)c2)=N/O)cc1Br | -7.84% (active)
9 | CCCCCCCCN(CCCCCCCC)CC(O)c1cc(-c2ccccc2)nc2ccc(OC)cc12 (centres undefined) | 95.4% (inactive)
10 | CC(C)(C)NC(C1=CC(C)(C)c2ccccc2C1=O)c1ccccc1 (centres undefined) | -13.8% (active)
11 | CCOC(=O)C1CSC(C)(C(=O)OCC)N1 (centres undefined) | 90.6% (inactive)
12 | COc1ccc(-c2coc3c(CO)c(O)ccc3c2=O)cc1 | 53% (inactive)
13 | O=C(Cn1c2ccccc2c2ccncc21)N/N=C/c1c[nH]c2ccccc12 | 55.5% (inactive)
14 | CCCCC(=O)Nc1nc2ccc(SCCC)cc2s1 | 51.8% (inactive)
15 | O=C(COc1ccc(Cl)cc1Cl)N1N=C(c2ccc(Cl)cc2Cl)CC1(O)c1cc(F)c(Cl)cc1Cl (centres undefined) | 105% (inactive)
16 | Nc1nccc2c1ccn2-c1ccc(NC(=O)Nc2cccc(C(F)(F)F)c2)cc1 | 94.2% (inactive)
17 | COc1ccc(CNc2nc3ccccc3c3c(=O)c4ccccc4sc23)cc1OC | 79.8% (inactive)
18 | O=C1CCC(=O)N1C1CCCCC1 | 93.3% (inactive)
19 | Nc1ccc(S(=O)(=O)Nc2ccnn2-c2ccccc2)cc1 | 112% (inactive)
20 | COc1ccc(C2=NN(C(=O)COc3ccc(Cl)cc3)C(O)(c3cc(F)c(Cl)cc3Cl)C2)cc1OC (centres undefined) | 75.4% (inactive)

Row | SMILES | growth
21 | NCC(=O)NS(=O)(=O)OC[C@H]1O[C@@H](n2cnc3c(N)ncnc32)[C@H](O)[C@@H]1O | -32.1% (active)
22 | CCCC(=O)Oc1ccc(/C(=C(\C)c2ccc(Cl)cc2)c2ccc(OCCN(CC)CC)cc2)cc1 | -57.1% (active)
23 | O=C(NCCNc1nccc(-c2c(-c3cccc(O)c3)nc3sccn23)n1)c1ccc(N2CCOCC2)c(C(F)(F)F)c1 | 96.7% (inactive)
24 | C#C[C@@]1(O)[C@@H](CO)O[C@@H](n2cc(Br)c3c(Cl)ccnc32)[C@@H]1O | 36.4% (inactive)
25 | CN(C)c1ccc(/C=N/N=C(N)N)cc1 | 75.3% (inactive)
26 | C=C1c2c(Cl)ccc(O)c2C(O)=C2C(=O)[C@]3(O)C(O)=C(C(N)=O)C(=O)[C@@H](N(C)C)[C@@H]3[C@@H](O)[C@H]12 | 9.39% (active)
27 | O=C(Nc1ccccc1Cl)c1c[nH]c(=O)c(-c2ccc(N3CCCOC4(CC4)C3)cc2)c1 | 69.7% (inactive)
28 | Cc1ccc2oc(=O)cc(C3C(C#N)=C(N)Oc4c3ccc3ccccc43)c2c1 (centres undefined) | 63.7% (inactive)
29 | COc1ccc2c(-c3ccc(F)cc3)c(C#N)c(=NC(C)=O)oc2c1 | 62.8% (inactive)
30 | O=C(Nc1ccc(-n2ccc3c(NC(=O)c4ccccc4)ncnc32)cc1)c1cccc(C(F)(F)F)c1 | 71.5% (inactive)
31 | C=C1C(=O)O[C@H]2[C@H]1CC/C(COC(=O)n1ccnc1C)=C\CC[C@@]1(C)O[C@@H]21 | 99.4% (inactive)
32 | CCn1cc(C(=O)O)c(=O)c2cc(F)c(N3CCN(CC(=O)Nc4ccc(C(C)=O)cc4)CC3)cc21 | 101% (inactive)
33 | COc1ccc(Cl)cc1NC(=O)c1cc2c([nH]1)-c1nc(NC(=O)C(C)(C)C)sc1CC2 | 61.7% (inactive)
34 | COc1ccccc1P(c1ccccc1OC)c1ccccc1OC | 113% (inactive)
35 | Nc1nc(=S)ss1 | 97.3% (inactive)
36 | CCCOC(=O)c1ccc([N+](=O)[O-])o1 | 114% (inactive)
37 | O=C(CSc1nnc(-c2ccc(Cl)cc2)o1)Nc1ccc(C(=O)/C=C/c2ccccc2)cc1 | 107% (inactive)
38 | Cc1ccc(NC(=O)CN2CCOCC2)cc1Cl | 91% (inactive)
39 | CCCCCC/C=N/Nc1ccc([N+](=O)[O-])cn1 | 87.8% (inactive)

— PubChem BioAssay (NCI)
